# Source: PubChem BioAssay AID1851 (National Center for Advancing Translational Sciences (NCATS), 2009)
# About 5,700 (36%) of roughly 16,000 compounds were called active. Roughly 24% stayed inconclusive and do not appear here. The call rests on the fitted dose curve; in most records, active means well fitted curve in the direction sought with a large enough effect; inconclusive means small, poorly fitted or top-dose-only effect, or effect the other way; inactive means no such curve, though single readings can be large or run the other way. The list shows a part of the results.
# Biological target: Cytochrome P450 1A2 (Homo sapiens) (UniProt P05177)
# Sequence (P05177 whole entry, looked up): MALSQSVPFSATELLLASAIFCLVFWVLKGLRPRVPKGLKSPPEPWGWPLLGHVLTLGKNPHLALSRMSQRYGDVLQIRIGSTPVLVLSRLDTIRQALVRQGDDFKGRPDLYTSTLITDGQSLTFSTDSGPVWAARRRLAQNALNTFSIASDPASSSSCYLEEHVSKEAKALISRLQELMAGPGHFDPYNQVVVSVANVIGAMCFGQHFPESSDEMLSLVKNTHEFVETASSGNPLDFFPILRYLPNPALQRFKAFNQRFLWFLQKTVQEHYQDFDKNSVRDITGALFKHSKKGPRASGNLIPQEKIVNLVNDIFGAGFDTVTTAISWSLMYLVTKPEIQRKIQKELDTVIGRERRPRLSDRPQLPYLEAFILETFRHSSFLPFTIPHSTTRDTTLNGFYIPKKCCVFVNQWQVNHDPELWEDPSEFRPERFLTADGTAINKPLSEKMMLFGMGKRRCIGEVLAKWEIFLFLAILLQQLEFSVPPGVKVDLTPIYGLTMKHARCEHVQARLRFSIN
# Experiment: Cytochrome panel assay with activity outcomes
# Settings: recombinant CYP, pro-luciferin dealkylation, luminescence, p450-cyp1a2; series mostly up to 57.1 µM; activity, negative = inhibition: at the top concentration
# On the % scale 0 is the no-effect control and ±100 the full control effect.
Compound,"activity, negative = inhibition",AC50
O=S(=O)(c1ccccc1)N1CCC2(CC1)CN(c1ncccn1)C2,-3.35% (inactive),
CCCN(C/C=C\I)[C@@H]1CCc2cccc(O)c2C1,,2.51 µM (active)
Cc1cc(C)c2c(N=NN(C)C)[nH]nc2n1,,2.24 µM (active)
COc1ccc(NC(=O)CCSc2cc(C)c3ccccc3n2)cc1,,7.08 µM (active)
COc1ccc(CCNC(=O)CC(NS(=O)(=O)c2ccc(NC(C)=O)cc2)C(C)C)cc1OC (stereo unspecified),-6.9% (inactive),
O=C(c1cc(C(F)(F)F)cc(C(F)(F)F)c1)N1CCC2(CCCN(Cc3ccncc3)C2)CC1,-16.3% (inactive),
O=c1[nH][nH]c(C(F)(F)F)c1C=Nc1cccc(Cl)c1,,12.6 µM (active)
CC(=O)Nc1nnc(CCN2CCCCC2)s1,25.3% (inactive),
COc1cc(NC(=O)c2cc3nc(-c4ccccc4)cc(-c4ccccc4)n3n2)cc(OC)c1OC,-5.57% (inactive),
CCN(CC)C(=O)CSc1nnc(CNc2ccc(F)cc2)o1,-25.8% (inactive),
O=C(/C=C/c1cccc([N+](=O)[O-])c1)NCCN1CCOCC1,5.84% (inactive),
CN(Cc1ccco1)c1nc(-c2ccoc2)nc2ccccc12,,0.398 µM (active)
CCC(C)N1C(=O)C2C(C(=O)Nc3cccc(OC)c3)C3C=CC2(O3)C1C(=O)NC1CCCCC1C (stereo unspecified),-4.89% (inactive),
O=C(CSc1nc2ccccc2c(=O)n1CCCC(=O)N1CCCC1)NCc1ccco1,-10.2% (inactive),
C[N+]1(NCC[N@@+]2(C)CCc3ccccc3C2)CCCCC1,-12.7% [at 11.4 µM] (inactive),
Cn1c(/C=N/NC(=O)c2ccccc2Br)nc2ccccc21,,2.51 µM (active)
COc1ccc2[nH]c3c(NCCCN4CCCC4=O)ncnc3c2c1,,11.2 µM (active)
CN(C)c1ccc(-c2noc(C3CCN(S(=O)(=O)c4cccc(C(=O)O)c4)CC3)n2)cc1,-19.7% (inactive),
CC1(C)CC(=O)c2c(Cc3ccccc3)n[nH]c2C1,-21.9% (inactive),
CC(C)(C)NC(=O)NC(=O)CSc1nnc2ccccn12,-9.41% (inactive),
CCNc1ncc2ncc(=O)n(CCc3ccccc3)c2n1,,1 µM (active)
Cc1sc(NC(=O)c2ccco2)c(C(c2cccnc2)N2CCN(C)CC2)c1C (stereo unspecified),-7.13% (inactive),
CCOC(=O)C1CCCN(C(=O)CSCc2ccccc2)C1 (stereo unspecified),-15.5% (inactive),
Nc1c2ccccc2nc2c(O)cccc12,,6.31 µM (active)

Compound,"activity, negative = inhibition",AC50
Cc1cnc(CNc2ncnc3ccc(-c4ccc5c(c4)OCO5)cc23)cn1,,0.398 µM (active)
COCC(C)NCc1cccc(C)c1 (stereo unspecified),-15.4% (inactive),
CS(=O)(=O)N1CCC[C@@]2(CCN(c3ncccn3)C2)C1,-2.13% (inactive),
O=C(c1cnccn1)N1CCC[C@@]2(CCN(Cc3nccs3)C2)C1,1.25% (inactive),
COCCNc1nc(-c2cccc(NS(C)(=O)=O)c2)nc2ccccc12,,3.16 µM (active)
c1ccc(CSc2nnc(-c3sccc3-n3cccc3)o2)cc1,,2.82 µM (active)
O=C1N=C(N2CCOCC2)S/C1=C\C=C/c1ccccc1,,14.1 µM (active)
C[C@@H]1CCC[C@H](C)N1,0.154% [at 25.6 µM] (inactive),
O=S(=O)(CC(O)COc1ccccc1Cl)c1ccccc1 (stereo unspecified),,22.4 µM (active)
CCCSc1nnc(CSc2nc3nc(C)cc(C)n3n2)o1,0.494% (inactive),
CCCCC(=O)Nc1ccc(C)c(O)c1,,3.55 µM (active)
CCc1cc2c(nc1CC)CCN(CC/C(C)=N/OC[C@@H](O)COCc1ccco1)C2,-8.65% [at 11.4 µM] (inactive),
Cc1ccc(C)c(C(=O)CN2C(=O)c3ccccc3S2(=O)=O)c1,-17.5% (inactive),
O=c1[nH][nH]cc1C=Nc1ccccc1O,,10 µM (active)
CC1=c2c(oc3cc(O)c(Nc4c(C)cc(O)cc4O)c(C)c23)=CC(=O)C1=Nc1c(C)cc(O)cc1O,,3.16 µM (active)
Nc1nc(SCc2ccc([N+](=O)[O-])cc2)c2ncn([C@@H]3O[C@@H](CO)[C@@H](O)[C@H]3O)c2n1,-8.58% (inactive),
CCC(=O)Nc1cccc(C(=O)/C=C/c2ccccc2)c1,,1 µM (active)
O=C1C(=O)N(c2cccc(Cl)c2)C(c2ccccc2[N+](=O)[O-])/C1=C(\O)c1ccccc1 (stereo unspecified),-19.7% (inactive),
O=C(c1cccc(F)c1)N1CCC2(CC1)CCN(c1ccc(-c3ccccc3)cc1)CC2,,inactive
COCC(=O)N/N=C/c1ccc(Sc2nc3ccccc3s2)o1,,15.8 µM (active)
CCn1c(N)nc2ccccc21,,25.1 µM (active)
CN(C)CCCNC(=O)CCc1nc2ccccc2c(=O)[nH]1,-6.97% (inactive),
O=C(NCC1CCCO1)c1onc(CSc2ccccc2F)c1C(=O)O (stereo unspecified),13.9% (inactive),
CCOC(=O)CSc1n[nH]c(NC(=O)c2cccc(C)c2)n1,,15.8 µM (active)

Compound,"activity, negative = inhibition",AC50
CCOc1ccc(CCNC(=O)CCCN2C(=O)c3ccccc3C2=O)cc1OCC,-7.98% (inactive),
O=C(NNC(=S)NCc1ccco1)c1ccc(Cl)s1,,22.4 µM (active)
O=C(Nc1cccc2ccccc12)/C(=C/c1ccc([N+](=O)[O-])cc1)NC(=O)c1ccccc1,,3.16 µM (active)
CS(=O)(=O)N1CCC2(CC1)CN(C(c1ccccc1)c1ccccc1)C2,-1.89% (inactive),
COc1ccc(O[C@H]2C=C[C@@H](c3ccccc3)O[C@@H]2CO/N=C(\C)CCN2CCCCc3nc(C)c(C)cc32)cc1,0.173% [at 11.4 µM] (inactive),
CCOc1ccc(-n2c(SCC(=O)Nc3ccc(OC)cc3)nc3c(c2=O)SCC3)cc1,-13.7% (inactive),
COCCNc1ncnc2ccc(-c3cccc(OC)c3)cc12,,0.794 µM (active)
O=C(Nc1ccccc1)N1CCCC2(CCN(C(=O)c3ccco3)CC2)C1,,20 µM (active)
O=C(NCCN1CCN(C(=O)C(c2ccccc2)c2ccccc2)CC1)C(=O)Nc1ccccc1,-23% (inactive),
O=c1cnc2cnc(N3CCOCC3)nc2n1Cc1cccs1,,2.51 µM (active)
COc1ccc(NC(=O)COC(=O)c2c(-c3ccccc3)noc2C)cc1,,12.6 µM (active)
S=C(Nc1ccccc1)Nc1nccs1,,0.794 µM (active)
O=C(N/N=C/c1ccc([N+](=O)[O-])o1)c1cc(-c2ccncc2)nc2ccccc12,,15.8 µM (active)
CC(C)(C)c1ccccc1OCCN1CCCC1,,15.8 µM (active)
Cc1cccc(NC(=S)N2CCC(N(C)CC3CCCO3)CC2)c1C (stereo unspecified),3.1% (inactive),
CCCC(=O)Nc1ccc(C(=O)NNC(=S)NC(=O)c2cccs2)cc1,3.27% (inactive),
NC(=O)C1=CN([C@@H]2O[C@@H](COP(=O)(O)OP(=O)(O)OC[C@@H]3O[C@H](n4cnc5c(N)ncnc54)[C@@H](OP(=O)(O)O)[C@@H]3O)[C@H](O)[C@@H]2O)C=CC1,10.8% (inactive),
O=C(c1ccco1)N1CCN(c2cc(=O)n(C3CCCCC3)c(=O)[nH]2)CC1,,inactive
COC(=O)/C=C/CSC1=N/C(=C/c2ccc(-n3cncn3)cc2)C(=O)N1,,1 µM (active)
Cc1nc(Oc2ccc(Cl)cc2)c2oc3ccccc3c2n1,,0.141 µM (active)
COc1ccccc1-c1cncnc1N(C)Cc1ccco1,,15.8 µM (active)
CC1CC/C(=C\c2ccc3c(c2)OCO3)C(=O)/C1=C/c1ccc2c(c1)OCO2 (stereo unspecified),,3.55 µM (active)
CCS(=O)(=O)c1ccc2c(c1)N(S(C)(=O)=O)CC(C(=O)NCCOC)O2 (stereo unspecified),2.25% (inactive),
O=C(O)[C@H]1C[C@H](C(=O)O)N1,,inactive

Compound,"activity, negative = inhibition",AC50
CC(C)N(CCC(=O)c1ccc2ccccc2c1)Cc1ccccc1,,3.98 µM (active)
C/C(=C/C(=O)NCc1ccccc1)C(=O)O,,inactive
CCOC(=O)CSc1nc(-c2ccccc2)nc2ccccc12,,0.501 µM (active)
COc1ccc(C(C(=O)NC2CCCC2)N(C(=O)c2snc(-c3ccc(F)cc3)c2N)c2ccc(F)cc2)cc1 (stereo unspecified),-15.3% (inactive),
CCCNC(=O)OC[C@@H]1O[C@H](CCO/N=C(\C)CCN2CCc3nc(CC)c(CC)cc3C2)C=C[C@@H]1Oc1ccc(OC)cc1,-0.5% [at 11.4 µM] (inactive),
Cc1ccc(C)c(NC(=O)Cn2nnc(C(=O)NCc3cccs3)c2N)c1,1.98% (inactive),
O=C(O)C[C@H](S)C(=O)O,-2.96% [at 11.4 µM] (inactive),
COc1ccccc1CN1CCC2(CC1)CCN(C(=O)c1cccn1C)CC2,-12.2% (inactive),
CS(=O)(=O)Nc1ccc(C(=O)N2CCN(c3ccccc3)CC2)cc1,-6.89% (inactive),
CCC(CC)C(=O)Nc1cccc(C(=O)Nc2ccc(OC)cc2[N+](=O)[O-])c1,-2.86% (inactive),
NC(=O)CC(c1ccccc1)c1ccco1 (stereo unspecified),-5.54% (inactive),
C#CCSc1nc(Cc2ccc(Cl)cc2)nc2ccccc12,,1.26 µM (active)
C#CCCCO/N=C1/[C@H]2O[C@@H]2[C@@H](O)[C@H]2[C@H]1CCn1c(=O)n(Cc3cc4c(cc3Cl)OCO4)c(=O)n12,1.39% [at 11.4 µM] (inactive),
COc1ccccc1CN1CC[C@@]2(CCCN(C(C)=O)C2)C1,2.29% (inactive),
CC(C)(C)c1cc(/C=C(\C#N)C(N)=S)cc(C(C)(C)C)c1O,,12.6 µM (active)
CC(C)NC(=O)N1CCC2(CC1)CCN(C(=O)c1cccc(F)c1)CC2,17.5% (inactive),
O=C(Nc1ccc(-c2cc3ccccc3oc2=O)c(Cl)c1)c1cccnc1,13.8% (inactive),
Cc1ccc(C(=O)N/C(=C\c2ccc([N+](=O)[O-])cc2)C(=O)NCCc2ccccc2)cc1,-18.3% (inactive),
Cc1cc(C)c(S(C)(=O)=O)c(Oc2ccc(F)cc2)n1,,10 µM (active)
Nc1nc(N)[n+]([O-])c(N)c1NCO,-6.17% [at 11.4 µM] (inactive),
NC(=O)C1CCN(C(=O)CN2C(=O)c3ccccc3S2(=O)=O)CC1,1.85% (inactive),
CC(=O)OC[C@@H]1O[C@H](C/C=N\OC[C@@H](C)[C@H](OCc2ccccc2)C(C)C)C=C[C@@H]1OC(C)=O,-2.33% [at 11.4 µM] (inactive),
N#CC(=C(/N)Sc1ccccc1N)/C(C#N)=C(/N)Sc1ccccc1N,,12.6 µM (active)
Cc1ccc(N2C(=O)c3n[nH]c(C)c3C2c2ccccn2)cc1 (stereo unspecified),-2.91% (inactive),
